Data on 20 compounds can be found in PubChem BioAssay (NCI).

A short description of test [1]: NCI Yeast Anticancer Drug Screen. Data for the rad50 strain (AID 155).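 Note: 0% = growth of vehicle-only cultures of the same strain.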 Conditions: S. cerevisiae rad50 strain growth inhibition; at 50.0 µM; hits give high values. In outline:
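Relative growth inhibition (compound vs vehicle) was measured in yeast with a defined repair-gene alteration.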

Test [2] can be described thus: NCI Yeast Anticancer Drug Screen. Data for the mec2-1 strain (AID 157). The note with it: S. cerevisiae mec2-1 strain, at 50.0 µM, hits give high values. A digest of the protocol:
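Readout is yeast growth inhibition, normalised to vehicle-treated controls, in the mec2-1 strain exposed to compound.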

A short description of test [3]: NCI Yeast Anticancer Drug Screen. Data for the sgs1 mgt1 strain (AID 161).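 Note: 0% = growth of cultures given vehicle only.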 Conditions: S. cerevisiae sgs1 mgt1 strain, at 50.0 µM, hits give high values. A digest of the protocol:
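Growth of a repair-deficient yeast mutant was monitored after compound treatment and expressed as inhibition relative to vehicle-treated cultures.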

A short description of test [4]: NCI Yeast Anticancer Drug Screen. Data for the cln2 rad14 strain (AID 165).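 Note: 0% = growth equal to vehicle treated cultures.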 The note with it: S. cerevisiae cln2 rad14 strain, at 50.0 µM, hits give high values. In outline:
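Relative to vehicle controls, growth inhibition of compound-treated cln2 rad14 yeast was recorded.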

Test [5] is described as follows: NCI Yeast Anticancer Drug Screen. Data for the bub3 strain (AID 167). Conditions: S. cerevisiae bub3 mutant strain, at 50.0 µM, hits give high values. In outline: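 Screening used yeast with an engineered genetic alteration affecting cell cycle control. Compound-exposed cultures were compared with vehicle cultures, and reduced growth was taken as inhibition.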
The nature of test [6]: NCI Yeast Anticancer Drug Screen. Data for the mlh1 rad18 strain (AID 175). The note with it: S. cerevisiae mlh1 rad18 strain growth inhibition; at 50.0 µM; hits give high values. In outline: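 Test agents were incubated with a yeast strain of defined genotype (DNA damage repair defect). Inhibition of growth was derived by comparison with vehicle-exposed cultures.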

The panel holds about 79,000 compounds, 15% with a hit somewhere; the sample as a whole holds those more often. A number with no mark means an inactive call. Calls of active or inactive are those of the source. Cut-off read from the data, not from the text of the source: active = growth inhibition above about 70%; inactive = the rest.

As to `C/C(=N\NC(N)=S)c1ccc(/C(C)=N/NC(N)=S)cc1`, the growth inhibition in test [1] was -44.6%; in test [2], -0.25%; in test [3] it was 0.8%; in test [4], -13.2%; in test [5], -1.2%; in test [6] it was -19.6%.

For `C[N+](C)(C)CC(=O)N/N=C(\Cc1nc2ccc([N+](=O)[O-])cc2[nH]c1=O)C(=O)Nc1nc2ccc([N+](=O)[O-])cc2s1`, the growth inhibition in test [1] is 47.2%; in test [2] it was 29.9%; in test [3], 24.6%; in test [4], -6.05%; in test [5], 53.2%; in test [6], 16.9%.

As to `Nc1cc(N)[nH]c(=S)n1`, the growth inhibition was 16.8% in test [1]; 10.2% in test [2]; 13.9% in test [3]; -10.9% in test [4]; -3.95% in test [5]; -2.35% in test [6].

For the compound `CN(C)C=Nc1ccn(C2CC(F)C(CO)O2)c(=O)n1` (stereo not given), the growth inhibition in test [1] was 4.55%; in test [2], 13.2%; in test [3], -22.4%; in test [4] it was -7.85%; in test [5], 8.8%; in test [6], 13%.

Regarding `CN1C[C@H]2[C@@H](C1=O)[C@H](c1ccc([N+](=O)[O-])cc1)ON2C`, the growth inhibition was -50.5% in test [1]; -72.5% in test [2]; -39.7% in test [3]; 14.9% in test [4]; 1.2% in test [5]; -33.8% in test [6].

Regarding `CC1=C(O)c2ccccc2C(=O)C1=O`, the growth inhibition is 25.4% in test [1]; 16.8% in test [2]; 40.3% in test [3]; 36.2% in test [4]; 12.8% in test [5]; 23.8% in test [6].

For `C/C(=N\O)c1ccc(OCc2cc(C(F)(F)F)cc(C(F)(F)F)c2)cc1`, the growth inhibition in test [1] was -10.1%; in test [2], -26.2%; in test [3], -6.75%; in test [4], -1.5%; in test [5] it was -2.15%; in test [6], 7.5%.

Turning to `COC1OCC(NC(=O)CNC(=O)CCCCCCCCCCCCC(C)C)C(O)C1O` (stereo not given), the growth inhibition in test [1] was 16.2%; in test [2] it was 5.55%; in test [3], 8.75%; in test [4], 32.5%; in test [5], -8.1%; in test [6], 18.6%.

On to `Cc1cc(C)c[n+](-c2nc3c([O-])n(C)c(=O)n(C)c-3n2)c1`, for which the growth inhibition in test [1] was -5.35%; in test [2], 3.15%; in test [3], -17.8%; in test [4], -5.45%; in test [5] it was -8.25%; in test [6] it was -4.15%.

For the compound `CCC(O)CN(C)C` (stereo not given), the growth inhibition is 8% in test [1]; -4.6% in test [2]; 6.65% in test [3]; -13.4% in test [4]; 0.85% in test [5]; 3.45% in test [6].

As to `CSC(N)=Nc1c(C)cccc1C`, the growth inhibition is 3.55% in test [1]; 22.9% in test [2]; 5.35% in test [3]; -4.1% in test [4]; 2.9% in test [5]; -16.7% in test [6].

Turning to `CCN(CC)CCNc1nc(N)c(C#N)c(C#N)c1C#N`, the growth inhibition was 5.8% in test [1]; -14.4% in test [2]; -4.55% in test [3]; 9% in test [4]; -8.3% in test [5]; 1.45% in test [6].

For `O=C(NO)c1ccc(Cl)cc1Cl`, the growth inhibition in test [1] is 57.9%; in test [2], -0.8%; in test [3], 37.7%; in test [4] it was -11.9%; in test [5], 18.6%; in test [6], 43.7%.

For the compound `COc1c(C)cc(-c2cc(C)c(OC)c(C)c2)cc1C`, the growth inhibition in test [1] was -3.45%; in test [2] it was 8.05%; in test [3] it was 1.7%; in test [4], 9.4%; in test [5] it was -8.8%; in test [6] it was -3.55%.

On to `CC/C(=N/N(C)C)C(=O)O`, for which the growth inhibition in test [1] was -29.4%; in test [2], -3.9%; in test [3], -5.3%; in test [4] it was -10.6%; in test [5], -17.1%; in test [6], -16.3%.

Turning to `CCCCCCCCCCCCCCCC[N+](C)(C)CCNC(C)=O`, the growth inhibition was 99.2% (active) in test [1]; 99.6% (active) in test [2]; 99.7% (active) in test [3]; 98.7% (active) in test [4]; 99.2% (active) in test [5]; 99.5% (active) in test [6].

Consider `Nc1ccc(-c2nc3ccccc3[nH]2)cc1`, for which the growth inhibition is -2.55% in test [1]; 17.8% in test [2]; 3.1% in test [3]; 9% in test [4]; 18.9% in test [5]; -0.8% in test [6].

Regarding `O=C(Nc1ccccc1SC(/C=C/NNC1=NC(c2ccccc2)C(c2ccccc2)=NN1)c1ccccc1)c1ccc(Cl)cc1Cl` (stereo not given), the growth inhibition in test [1] is -35%; in test [2], -7.7%; in test [3], -22.8%; in test [4], 24.8%; in test [5] it was 0.15%; in test [6] it was -13.4%.

For the compound `CN1C(=O)Cn2c(n[nH]c(=O)c2=O)-c2cc(Cl)ccc21`, the growth inhibition is -22.4% in test [1]; 12.3% in test [2]; 10.3% in test [3]; -36.5% in test [4]; 12.9% in test [5]; 6.2% in test [6].

As to `c1ccc2c(c1)c1c(n2CCOCCN2CCCCC2)CCCC1`, the growth inhibition in test [1] was 33.9%; in test [2], 19.9%; in test [3], 29.3%; in test [4], 28.1%; in test [5], 28.4%; in test [6], 19.8%.
